Source: PubChem BioAssay AID1159580 (chemical genetic matrix, 2015)
Out of some 5,500 compounds screened, about 2,000 (36%) were called active. Not shown: some 18% with an inconclusive outcome. Rule as the data show it: active = normalized growth mostly below about 0.91 (no sharp cut-off); inconclusive = no clear call, values can overlap the other calls; inactive = mostly above about 0.92. Some of the results follow.

Assay: chemical genetic growth profiling, strain panel (AID 1159580);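 also: tested at 20 µM; growth read once vehicle control cultures reached saturation at 30 °C; 1 = growth at the plate median or of vehicle wells; lower values mean less growth of the strain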
Settings: growth OD

Measured: normalized growth

C=CC(C1=CC(=O)C(OC)=CC1=O)c1ccccc1 (configuration not stated)
active: S. cerevisiae deletion strains, locus YJR075W, strain HOC1, stronger effect = lower value 0.88 | S. cerevisiae deletion strains, locus YKL160W, strain elf1, stronger effect = lower value 0.79 | S. cerevisiae deletion strains, locus YKL190W, strain CNB1, stronger effect = lower value 0.866 | S. cerevisiae deletion strains, locus YKR001C, strain vps1, stronger effect = lower value 0.774 | S. cerevisiae deletion strains, locus YLL001W, strain dnm1, stronger effect = lower value 0.885 | S. cerevisiae deletion strains, locus YLL026W, stronger effect = lower value 0.85 | S. cerevisiae deletion strains, locus YLR027C, strain aat2, stronger effect = lower value 0.808 | S. cerevisiae deletion strains, locus YLR039C, strain RIC1, stronger effect = lower value 0.519 | S. cerevisiae deletion strains, locus YLR113W, strain HOG1, stronger effect = lower value 0.663 | S. cerevisiae deletion strains, locus YLR221C, strain rsa3, stronger effect = lower value 0.734 | S. cerevisiae deletion strains, locus YLR258W, strain gsy2, stronger effect = lower value 0.875 | S. cerevisiae deletion strains, locus YLR262C, strain YPT6 (second series), stronger effect = lower value 0.518 | S. cerevisiae deletion strains, locus YLR262C, strain YPT6, stronger effect = lower value 0.405 | S. cerevisiae deletion strains, locus YLR320W, strain mms22, stronger effect = lower value 0.379 | S. cerevisiae deletion strains, locus YLR330W, strain CHS5, stronger effect = lower value 0.912 | S. cerevisiae deletion strains, locus YLR342W, strain FKS1 (second series), stronger effect = lower value 0.603 | S. cerevisiae deletion strains, locus YLR342W, strain FKS1, stronger effect = lower value 0.79 | S. cerevisiae deletion strains, locus YLR418C, strain cdc73, stronger effect = lower value 0.774 | S. cerevisiae deletion strains, locus YML032C, strain rad52, stronger effect = lower value 0.883 | S. cerevisiae deletion strains, locus YML120C, strain ndi1, stronger effect = lower value 0.864 | S. cerevisiae deletion strains, locus YMR125W, strain sto1, stronger effect = lower value 0.852 | S. cerevisiae deletion strains, locus YMR205C, strain PFK2, stronger effect = lower value 0.784 | S. cerevisiae deletion strains, locus YMR223W, strain ubp8, stronger effect = lower value 0.84 | S. cerevisiae deletion strains, locus YNL071W, strain lat1, stronger effect = lower value 0.213 | S. cerevisiae deletion strains, locus YNL209W, strain ssb2, stronger effect = lower value 0.908 | S. cerevisiae deletion strains, locus YNL233W, strain BNI4, stronger effect = lower value 0.808 | S. cerevisiae deletion strains, locus YNL248C, strain rpa49, stronger effect = lower value 0.842 | S. cerevisiae deletion strains, locus YNL307C, strain MCK1, stronger effect = lower value 0.302 | S. cerevisiae deletion strains, locus YOL147C, strain pex11, stronger effect = lower value 0.926 | S. cerevisiae deletion strains, locus YOR070C, strain gyp1, stronger effect = lower value 0.79 | S. cerevisiae deletion strains, locus YOR106W, strain vam3, stronger effect = lower value 0.739 | S. cerevisiae deletion strains, locus YOR184W, strain ser1, stronger effect = lower value 0.536 | S. cerevisiae deletion strains, locus YOR231W, strain MKK1, stronger effect = lower value 0.853 | S. cerevisiae deletion strains, locus YOR270C, strain vph1, stronger effect = lower value 0.761 | S. cerevisiae deletion strains, locus YPL051W, strain arl3, stronger effect = lower value 0.737 | S. cerevisiae deletion strains, locus YPL078C, strain atp4, stronger effect = lower value 0.868 | S. cerevisiae deletion strains, locus YPL240C, strain hsp82, stronger effect = lower value 0.904 | S. cerevisiae deletion strains, locus YPL256C, strain CLN2, stronger effect = lower value 0.75 | S. cerevisiae deletion strains, locus YPR163C, strain tif3, stronger effect = lower value 0.766 | S. cerevisiae deletion strains, strain wtn01, stronger effect = lower value 0.846 | S. cerevisiae strains, strain wild type, stronger effect = lower value 0.805
inactive: S. cerevisiae deletion strains, locus YKL009W, strain mrt4, stronger effect = lower value 0.905 | S. cerevisiae deletion strains, locus YKL068W, stronger effect = lower value 0.977 | S. cerevisiae deletion strains, locus YKL085W, strain MDH1 (second series), stronger effect = lower value 0.954 | S. cerevisiae deletion strains, locus YKL085W, strain MDH1, stronger effect = lower value 0.954 | S. cerevisiae deletion strains, locus YKR026C, strain gcn3, stronger effect = lower value 0.987 | S. cerevisiae deletion strains, locus YKR091W, strain srl3, stronger effect = lower value 0.995 | S. cerevisiae deletion strains, locus YLL041C, strain sdh2, stronger effect = lower value 0.978 | S. cerevisiae deletion strains, locus YLR058C, strain SHM2, stronger effect = lower value 0.953 | S. cerevisiae deletion strains, locus YLR102C, strain apc9, stronger effect = lower value 0.949 | S. cerevisiae deletion strains, locus YLR268W, strain sec22, stronger effect = lower value 0.888 | S. cerevisiae deletion strains, locus YLR357W, strain rsc2, stronger effect = lower value 1.04 | S. cerevisiae deletion strains, locus YLR370C, strain arc18, stronger effect = lower value 0.949 | S. cerevisiae deletion strains, locus YLR371W, strain rom2, stronger effect = lower value 0.937 | S. cerevisiae deletion strains, locus YLR384C, strain iki3, stronger effect = lower value 0.978 | S. cerevisiae deletion strains, locus YML016C, strain PPZ1, stronger effect = lower value 0.959 | S. cerevisiae deletion strains, locus YML124C, strain tub3, stronger effect = lower value 0.963 | S. cerevisiae deletion strains, locus YMR058W, strain fet3, stronger effect = lower value 0.921 | S. cerevisiae deletion strains, locus YMR078C, strain ctf18, stronger effect = lower value 0.928 | S. cerevisiae deletion strains, locus YMR129W, stronger effect = lower value 0.988 | S. cerevisiae deletion strains, locus YMR231W, strain pep5, stronger effect = lower value 1.01 | S. cerevisiae deletion strains, locus YMR263W, strain SAP30, stronger effect = lower value 0.926 | S. cerevisiae deletion strains, locus YMR307W, strain GAS1, stronger effect = lower value 0.864 | S. cerevisiae deletion strains, locus YNL067W, strain RPL9B, stronger effect = lower value 0.873 | S. cerevisiae deletion strains, locus YNL128W, strain TEP1, stronger effect = lower value 0.906 | S. cerevisiae deletion strains, locus YNL153C, strain GIM3, stronger effect = lower value 0.972 | S. cerevisiae deletion strains, locus YNL183C, strain NPR1, stronger effect = lower value 0.871 | S. cerevisiae deletion strains, locus YNL250W, strain rad50, stronger effect = lower value 0.956 | S. cerevisiae deletion strains, locus YNL271C, strain bni1, stronger effect = lower value 0.958 | S. cerevisiae deletion strains, locus YNL298W, strain CLA4, stronger effect = lower value 0.919 | S. cerevisiae deletion strains, locus YNL322C, strain KRE1 (second series), stronger effect = lower value 0.969 | S. cerevisiae deletion strains, locus YNL322C, strain KRE1, stronger effect = lower value 0.928 | S. cerevisiae deletion strains, locus YNR049C, strain mso1, stronger effect = lower value 0.992 | S. cerevisiae deletion strains, locus YNR052C, strain pop2, stronger effect = lower value 0.954 | S. cerevisiae deletion strains, locus YOL006C, strain TOP1, stronger effect = lower value 0.69 | S. cerevisiae deletion strains, locus YOL012C, strain htz1 0.631 | S. cerevisiae deletion strains, locus YOR001W, strain rrp6, stronger effect = lower value 0.943 | S. cerevisiae deletion strains, locus YOR061W, strain CKA2, stronger effect = lower value 0.956 | S. cerevisiae deletion strains, locus YOR069W, strain VPS5, stronger effect = lower value 0.958 | S. cerevisiae deletion strains, locus YOR080W, strain dia2, stronger effect = lower value 0.996 | S. cerevisiae deletion strains, locus YOR083W, strain WHI5, stronger effect = lower value 0.905 | S. cerevisiae deletion strains, locus YOR136W, strain idh2, stronger effect = lower value 0.942 | S. cerevisiae deletion strains, locus YOR144C, strain elg1, stronger effect = lower value 0.973 | S. cerevisiae deletion strains, locus YOR265W, strain rbl2, stronger effect = lower value 0.93 | S. cerevisiae deletion strains, locus YOR290C, strain snf2, stronger effect = lower value 0.89 | S. cerevisiae deletion strains, locus YOR316C, strain cot1, stronger effect = lower value 0.96 | S. cerevisiae deletion strains, locus YPL055C, strain LGE1, stronger effect = lower value 0.816 | S. cerevisiae deletion strains, locus YPL106C, strain sse1, stronger effect = lower value 1.03 | S. cerevisiae deletion strains, locus YPL241C, strain CIN2, stronger effect = lower value 0.962 | S. cerevisiae deletion strains, locus YPR119W, strain clb2, stronger effect = lower value 0.966 | S. cerevisiae deletion strains, locus YPR141C, strain kar3, stronger effect = lower value 0.971 | S. cerevisiae deletion strains, locus YPR167C, strain met16, stronger effect = lower value 0.959
